# PubChem BioAssay AID1490 (National Center for Advancing Translational Sciences (NCATS), 2009)
# Where “and” joins values, the source holds several entries; their conditions need not be identical. Identical values can stand only once. Screen size: about 310,000 compounds; about 11,000 (3.5%) were called active. Another 4% or so got no clear call; they are omitted. The list comes from a sample in which actives are over-represented; it also holds similar structures and randomly drawn compounds. Unmarked numbers belong to inactive results. The call rests on the fitted dose curve; in most records, active means well fitted inhibition curve with a large enough effect; inconclusive means small, poorly fitted or top-dose-only effect, or another doubt; inactive means no such curve, though single readings can be large or run the other way. Non-standard residues stand in square brackets, D forms with d. Residues, ends and D or L forms follow the SMILES beside them. ξ: configuration not given here. *: point of attachment. Cbz = O=C(OCc1ccccc1)*; ξL = CC(C)CC(N)C(=O)O; ξP = O=C(O)C1CCCN1
# Target: 4'-phosphopantetheinyl transferase ffp (Bacillus subtilis) (UniProt Q9F4F7)
# Test: qHTS Assay for Inhibitors of Bacillus subtilis Sfp phosphopantetheinyl transferase (PPTase);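 further: the enzyme is Sfp with the accession as filed and its product quenches rhodamine fluorescence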;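 on largest response in the series, negative = inhibition: 0% = enzyme reaction without inhibitor and -100% = no enzyme wells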
# Conditions: Biochemical Sfp PPTase activity
# Description: Assay Submitter: Michael Burkart, University of California, San Diego
# Screening Center PI: Austin, C.P.
# Screening Center: NIH Chemical Genomics Center [NCGC]
# The covalent attachment of a phosphopantetheinyl (4'-PP) arm to a variety of synthases and other proteins is a key posttranslational protein modification. The 4'-PP is installed on the proteins post-translationally from coenzyme A (CoA) on a conserved serine residue by action of phosphopantetheinyl transferase (PPTase) enzymes. Phosphopantetheinylation is essential for synthase activity, and removal of the PPTase gene precludes natural product synthesis in microorganisms, or in the case of fatty acid biosynthesis, renders the organism unviable. PPTase enzymes belong to a distinct structural superfamily. Within bacteria, these enzymes are grouped into two classes based upon primary structure, the AcpS-Type and Sfp-Type PPTases.
# Sfp-type PPTases, corresponding to an activator of surfactin production in Bacillus subtilis, are responsible for modifying type I polyketide and nonribosomal peptide synthases of prokaryotes. Sfp-type PPTases are responsible for the activation of a variety of pathogen-associated virulence factors. Among these compounds are toxins such as mycolactone from Mycobacterium ulcerans, siderophores such as vibriobactin from Vibrio cholerae or mycobactin from Mycobacterium tuberculosis, as well as the mycolic acids which form the waxy cell wall of Mycobacteria. The biosyntheses of these natural products are considered attractive targets for drug design.
# In search of small molecule Sfp-PPTase inhibitors, a fluorescence quenching assay was developed for detection of Bacillus subtilis Sfp-PPTase enzymatic activity in a miniaturized high-throughput format. The consensus ybbr acceptor peptide […] was N-terminally labeled with Black Hole Quencher-2 (BHQ-2) and used in combination with rhodamine-labeled coenzyme A as a co-substrate.
# Inhibition of Sfp-PPTase was detected by recording the fluorescence intensity change over a 30-minute reaction period at a 525 nm excitation and 598 nm emission. Reagents were supplied by Michael Burkart and Timothy Foley, University of California at San Diego.
# This BioAssay deposition is for validation of the developed Sfp-PPtase assay.
# Assay Buffer: 50 mM Hepes-Na pH 7.6, 10 mM MgCl2, 0.01% Nonidet P-40, and 0.01% BSA.
# 3 uL of Sfp-PPTase enzyme (final concentration 15 nM) and 1 uL of substrate mixture (final concentration for rhodamine-CoA and BHQ-2-YbbR 5 uM and 12.5 uM, respectively) dispensed in columns 1, 2, 5 - 48. Columns 1 and 2 used to generate neutral control (uninhibited reaction)
# Three uL of reagents, consisting of buffer (in columns 3 and 4 as negative control) and Sfp-PPTase (in columns 1, 2, 5 - 48) were dispensed into 1,536-well Greiner black solid bottom plate. Compounds (23 nL) were transferred via Kalypsys pintool equipped with 1,536-pin array. The plate was incubated for 15 min at room temperature, followed by the addition of 1 uL substrate to start the reaction. The plate was then centrifuged at 1000 rpm for 15 seconds, and the fluorescence intensity recorded on a ViewLux High-throughput CCD imager (Perkin-Elmer) using standard BODIPY optics (525 nm excitation and 598 nm emission). The plate was then incubated for 30 minutes, and a second read on the ViewLux was performed. The fluorescence intensity difference over the 30-minute period was used to calculate the respective reaction rate for each well.
# Potency means the concentration at half of the fitted maximal effect.
Structure (SMILES),"largest response in the series, negative = inhibition",Potency
COC(=O)CCCC1=CC2=CC(=O)C(C)(OC(=O)c3cccs3)C(=O)C2=CN1c1ccc(CO)cc1 (stereo not drawn),-1.16%,
CS(=O)(=O)N(Cc1ccc(Cl)cc1)c1ccc(C(=O)NCCSCc2ccco2)cc1,22.6%,
Cn1c(SCC(=O)c2cccs2)nnc1-c1ccco1,,22.4 µM (active)
CSc1ccccc1NC(=O)c1cc(Cl)sc1Cl,9.55%,
COc1ccc(NC(=O)CSc2nncc(=O)n2N)cc1OC,9.26%,
CCOC(=O)C1(CCOc2ccccc2)CCN(Cc2ccc(C#CCCO)cc2)CC1,10.5%,
CCc1nc(NCCO)c(C#N)c2c1CCCC2,-0.704%,
COc1ccc(C(=O)NNC(=O)c2cnccn2)cc1[N+](=O)[O-],,44.7 µM (active)
CS(=O)(=O)Nc1cccc(C2=NN(C(=O)c3cccc(F)c3)C(c3cccs3)C2)c1 (stereo not drawn),4.93%,
COc1cc(=O)[nH]c(=O)n1C(=O)Cc1ccccc1,9.86%,
Cc1ccc2c(c1)C(c1ccccc1)N(C(=O)c1ccc(F)cc1)CC(=O)N2 (stereo not drawn),-5.97%,
COc1ccccc1OCC(O)CN1CCOCC1 (stereo not drawn),15.2%,
CCOC(=O)C1CN(S(=O)(=O)c2ccc(OC)cc2)c2cc(Cl)ccc2O1 (stereo not drawn),3.4%,
CC(=O)c1cc2c(cc1NC(=O)Cn1nc(-c3ccc(F)cc3)ccc1=O)OCO2,8.25%,
O=C(NC1CCCCCCC1)c1cccs1,-20.5%,
Cc1cccc(C(=O)NCC(=O)OCC(=O)N2CC3(C)CC2CC(C)(C)C3)c1 (stereo not drawn),-0.692%,
COc1ccc(C)cc1NC(=O)c1[nH]c(C)c(C(C)=O)c1C,1.79%,
COc1ccccc1N1CCN(CC(=O)NC(=O)NCc2ccco2)CC1,7.58%,
CN(C)CCCNC(=S)N1CCN(c2nc(-c3ccccc3)cs2)CC1,-3.69%,
Cc1cc(=O)oc2c(C)c(OCC(=O)NCCc3ccc(S(N)(=O)=O)cc3)ccc12,11%,
CC(Sc1nnnn1C1CCCCC1)C(=O)O (stereo not drawn),0.844%,
Cc1nc(N2CCOCC2)sc1C(=O)NN,,56.2 µM (active)

Structure (SMILES),"largest response in the series, negative = inhibition",Potency
Cc1ccc(C)c(C(C)NC(=O)C2CCCO2)c1 (stereo not drawn),24.3%,
COc1cccc(OCC(=O)Nc2ccccc2C(N)=O)c1,10.7%,
O=C(Nn1cnnc1)c1ccc([N+](=O)[O-])cc1,13.2%,
CCOc1ccc(NC(=S)NC(=O)/C=C/c2ccc(OC)cc2)c([N+](=O)[O-])c1,,70.8 µM (active)
Cc1nc2c(c(=O)n1Cc1ccco1)c1nc3ccccc3nc1n2Cc1ccccc1,,8.91 µM (active)
CCOC(=O)c1c(S(=O)(=O)Nc2cccc(Cl)c2)c(C)n(C)c1C,17.3%,
CCOC(=O)N1CCN(S(=O)(=O)N2CCCC(C(=O)NCCCN3CCC(C)CC3)C2)CC1 (stereo not drawn),6.69%,
COc1ccc(NC(=S)N2CCCC(CO)C2)c(OC)c1 (stereo not drawn),-15.1%,
COc1ccccc1C(=O)N/C(=C/c1ccc2c(c1)OCO2)C(=O)Nc1cccc(C(=O)O)c1,-9.69%,
O=c1oc2ccccc2c(CNc2ccccc2)c1[N+](=O)[O-],5.08%,
Cc1cc(O)ccc1-c1cnc2ccccc2n1,,50.1 µM (active)
CCN(CC)c1ccc(/C=N/Nc2nc(C)cc(C)n2)c(O)c1,-14.7%,
Cc1cccc(N=C2NN=C(c3c[nH]c4ccccc34)CS2)c1,-49.9%,
COC(=O)c1cnn2c(C(F)(F)F)cc(-c3ccco3)nc12,-3.33%,
Cc1ccc(C)c2[nH]c(=O)c(CCNC(=O)c3cccs3)cc12,6.07%,
COc1ccc(N2C(=O)C3C(C2=O)C(C(=O)c2ccccc2)N2CCCC32)cc1 (stereo not drawn),,50.1 µM (active)
Cc1cccc(CSc2nc3c(c(=O)n2C)SCC3)c1,,50.1 µM (active)
Brc1ccc(-c2nn[nH]n2)cc1,19%,
c1nnc2c3c4c(sc3ncn12)CCC4,-1.58%,
COc1cc2c(cc1OC)CN(CC(=O)Nc1ccc(F)cc1)CC2,2.33%,
CCCCC(c1nnnn1CS(=O)(=O)c1ccc(C)cc1)N1CCC(C(N)=O)CC1 (stereo not drawn),13.9%,
Cc1ccc(N2C(=O)CC(Sc3ncn[nH]3)C2=O)cc1 (stereo not drawn),,56.2 µM (active)

Structure (SMILES),"largest response in the series, negative = inhibition",Potency
CCOC(=O)c1c(NC(=O)CSc2nnc(C)c(=O)[nH]2)sc2c1CCC2,12%,
CN1C2CCC1CC(NC(=O)c1ccc([N+](=O)[O-])cc1)C2 (stereo not drawn),9.32%,
COC(=O)c1cc(NC(=O)c2cccnc2)ccc1N1CCOCC1,9.31%,
CCOc1ccc(N/C(N)=N/c2nc(C)c(C)c(=O)[nH]2)cc1,12.8%,
CCC(C)Sc1nc2c(cnn2-c2ccc(F)cc2)c(=O)[nH]1 (stereo not drawn),-3.22%,
COc1ccc(S(=O)(=O)N2CCN(C)CC2)c(C)c1,13.7%,
CCCCOc1ccc(-c2ncc(C(=O)OCC)c(N)n2)cc1,3.34%,
Cc1nc2ccccc2n1CC(O)c1ccccc1 (stereo not drawn),2.21%,
Nc1ccccc1SC(C[N+](=O)[O-])c1ccccc1 (stereo not drawn),,7.94 µM (active)
Cc1ccc(N2C(=O)C3CC3C2=O)cc1 (stereo not drawn),15.7%,
COc1ccccc1-c1nnc(SCC(=O)Nc2ccccc2)o1,1.67%,
O=c1[nH]c(SCc2ccccc2)nnc1-c1ccccc1,15.9%,
N#C/C(=C\c1ccc(O)c(O)c1)C(N)=O,,79.4 µM (active) and 56.2 µM (active)
O=C(Nc1cccc(F)c1)NC1CCCCCCC1,8.11%,
C=CS(=O)c1sc(Cl)c(N2CCOCC2)c1[N+](=O)[O-] (stereo not drawn),,10 µM (active)
CN(C)CCNc1ccc(-c2n[nH]c(=O)c3ccccc23)cc1[N+](=O)[O-],16.7%,
C=CCNC(=S)N/N=C/c1ccc(C)s1,10%,
Cc1cc(=O)[nH]c(=S)[nH]1,,31.6 µM (active)
CC(C)CC(NC(=O)C1CCCN1C(=O)[C@@H](C)NC(=O)OCc1ccccc1)C(=O)NCC(N)=O (stereo partly drawn) (Cbz-[dA][ξP][ξL]G-NH2),4.6%,
C=C(C(C)=O)C(O)c1ccc([N+](=O)[O-])cc1 (stereo not drawn),-25.7%,
Cc1cc(C(=O)N/N=C/c2ccc(O)c([N+](=O)[O-])c2)c(C)n1-c1ccc(F)cc1,-9.8%,
NC(=O)CC(NC(=O)Cc1ccc(Br)cc1)c1ccc(NC2CC3CCC2C3)c([N+](=O)[O-])c1 (stereo not drawn),15.4%,

Structure (SMILES),"largest response in the series, negative = inhibition",Potency
Cn1c(=O)[nH]c(=O)c2c1nc(Br)n2CCCCSc1nc2ccccc2o1,3.31%,
COc1cc(C(=S)N2CCOCC2)cc(OC)c1OC(=O)c1ccc([N+](=O)[O-])cc1[N+](=O)[O-],7.82%,
O=C(NC(=S)Nc1ccc(Cl)cc1Cl)C1CC1,8.51%,
Cc1ccnc(NC(=O)CCNS(=O)(=O)c2ccc(C)c(C)c2)c1,9.67%,
CCCCCCC(O)(CCN1CCCCC1)c1ccccc1 (stereo not drawn),9.61%,
Oc1ccc(-c2onc3ccc(Cl)cc23)cc1,,22.4 µM (active)
O=C(c1ccc2ccccc2n1)N1CCN(c2ccccc2Cl)CC1,-10.1%,
CCOC(=O)CSc1nc2sc3c(c2c(=O)[nH]1)CC(C)(C)OC3,-10.3%,
COc1ccccc1C(=O)NC(=S)Nc1ccccc1N1CCCCC1,5.21%,
O=S(=O)(NC1CC1)c1ccc(Cl)cc1,10.7%,
COc1ccc(NS(=O)(=O)c2ccc(NC(=S)NC(=O)CC(C)C)cc2)cc1,3.37%,
COc1ccc(C(=O)NC2CC2)cc1OC1CCN(C/C=C/c2ccccc2)CC1,8.51%,
COc1c(O)c2c(=O)cc(OC)c3c4c(OC)cc(=O)c5c(O)c(OC)c6c(c(c1C[C@@](C)(O)[C@H]6C(C)=O)c23)c54,-14.1%,
Cn1c2ccccc2c(=O)c2c(=O)n(Cc3ccco3)c(COc3ccccc3)nc21,,8.91 µM (active)
Cc1ccc(S(=O)(=O)N2CCN(C(=O)N3CCOCC3)CC2)c(C)c1,12%,
NNc1nnc(NN)c2ccccc12,,89.1 µM (active)
O=C(c1cnc(Cl)c(Cl)c1)N1CCN(S(=O)(=O)c2ccc(F)cc2)CC1,-5.59%,
COc1ccc(N2CCN(C(=O)CSc3ncnc4c3cnn4-c3ccc(OC)cc3)CC2)cc1,-1.71%,
Cc1ccc(NC(=O)c2cc(-c3ccc(C)o3)nc3ccccc23)nc1,,10 µM (active)
Cc1ccc(C2Nc3cccc4cccc(c34)N2)cc1,-26.1%,
O=C(Nc1ccnn1C1CCN(Cc2cccc(OCCO)c2)CC1)C1CCCC1,-0.971%,
COc1ccccc1C(=O)N1CC2(C)CC1CC(C)(C)C2 (stereo not drawn),23.6%,
